# High-throughput results from PubChem BioAssay.
# ugtP null kill: growth inhibition of ugtP-null S. aureus, primary screen, RN4220 ugtP deletion, OD600; 16 h; growth inhibition, % (test concentration not listed); 330,000 tested, 0.54% active; AID 1259309, 2017; in the data active = growth inhibition above about 68%;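 also: plate controls were untreated wells for no effect and antibiotic for full effect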
# CCHF vOTU inh-1: CCHFV vOTU protease inhibitors, primary screen, biochemical, Pep-AMC substrate, fluorescence; AID 651958, 2012; inhibition, % at 11.5 µM; 370,000 tested, 0.55% active; Crimean-Congo hemorrhagic fever virus L polyprotein viral ovarian tumor (vOTU) protease …; also: 0% = vehicle wells with enzyme and 100% = no enzyme wells
# RN4220 kill: growth inhibition of S. aureus RN4220, primary screen, OD600 | 16 h | inhibition, % (no concentration beside the values) | 330,000 tested, 0.33% active; in the data active = inhibition above about 85%;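 also: plate controls were untreated cells for no effect and reference antibiotic for full effect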
# PfHsp40 yeast: rescue of yeast from PfHsp40 toxicity, primary screen, S. cerevisiae, ATP luminescence; S. cerevisiae expressing PfHsp40, growth rescue; growth rescue, % at 12.5 µM; 340,000 tested, 0.68% active; AID 504582, 2011; in the data active = growth rescue above about 28%, passing the limit was not always enough;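 also: yeast W303a lacking pdr1 and pdr3 grown in galactose medium; growth measured after three days at 30 °C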
# PrP 5UTR inh: inhibition of PrP 5' UTR reporter expression. cell-based PrP 5' UTR mRNA reporter, plate reader. inhibition, % (no concentration beside the values). 340,000 tested, 0.35% active. AID 488862, 2010; in the data active = inhibition above about 52%; also: 0 = median of the neutral control wells
# PrPC surface inh: inhibitors of human cell surface prion protein PrPC, primary screen, cell-based, TR-FRET; Major prion protein (Homo sapiens), P04156; TR-FRET read-out; inhibition, % at 13.8 µM; 370,000 tested, 0.43% active; AID 720596, 2013; in the data active = inhibition above about 24%; also: 0% = median of the test wells and 100% = reference compound wells
# CCHF vOTU inh-2: CCHFV vOTU protease inhibitors, confirmation, biochemical, Pep-AMC substrate, fluorescence | shares compounds with CCHF vOTU inh-1 | Recombinant CCHFV vOTU | 1,900 tested, 17% active | inhibition, % at 11.5 µM
# * = called active by the depositor; . = no result shown. Rows were chosen to be rich in hits. Some 2.1% of all compounds tested hit in one or more screens of this group. Rule as the data show it, unless noted: active = inhibition above about 30%; inactive = the rest.
SMILES,ugtP null kill,CCHF vOTU inh-1,RN4220 kill,PfHsp40 yeast,PrP 5UTR inh,PrPC surface inh,CCHF vOTU inh-2
CCCCCCCCN1C(=O)[C@@H](CC(=O)NCCc2ccccc2OC)C[C@@]2(C(=O)OC)C1=C[C@H](C(C)C)O[C@@H]2C1CC1,.,35*,.,.,.,1,16
CN1c2ccccc2C(O)=C(C(=S)Nc2ccc(Cl)cc2)S1(=O)=O,16,31*,50,5,-18,1,6
O=C(Cc1ccccc1)NN=Cc1cccs1,-4,.,3,.,.,.,.
Cc1ccc(NC(=O)COC(=O)c2ccc([N+](=O)[O-])s2)c(C)c1,3,-1,6,-2,-7,-25,.
CCN(CC)C(=O)c1ccc(/C=C/c2c[nH]c3ccccc23)[n+](C)c1,2,18,5,0,-19,-33,.
COc1cc(NC(=S)Nc2cccc(Cl)c2Cl)c(OC)cc1Cl,-18,6,-21,-1,-7,5,.
CC(C)CN1CCC(=O)N(C(COc2ccccc2)Cc2ccccc2)CC1 (stereo not drawn),1,.,2,.,.,.,.
O=S1(=O)NC2c3ccccc3CC2O1 (stereo not drawn),0,37*,8,0,-10,3,-5
NC(Cc1ccc(Cl)cc1)=NOC(=O)Cc1ccc([N+](=O)[O-])cc1,-1,.,0,.,.,.,.
Cc1cc(O)c(C(=O)/C=C/c2cccc([N+](=O)[O-])c2)c(=O)o1,.,-5,.,9,-27,-2,.
CC(=O)NC1=C(NC2CCS(=O)(=O)C2)C(=O)c2ccccc2C1=O (stereo not drawn),4,42*,19,3,-32,-51,2
O=C(Nc1scc(-c2ccccc2)c1C(=O)O)c1ccccc1Cl,-11,-4,12,1,-2,4,.
O=S1(=O)C2CC3C=C[C@]2(CN1Cc1ccc(C(F)(F)F)cc1)O3 (stereo partly drawn),0,.,4,.,.,.,.
COc1ccc(C2CC=C(C(=O)O)CN2S(=O)(=O)c2ccc(C)cc2)cc1OC (stereo not drawn),0,.,1,.,.,.,.
COc1ccccc1Nc1cc2cc(Br)ccc2c(=O)[nH]1,-19,109*,-3,-1,-36,1,93*
CCC(C)(O)C(=O)NC1CCCN1C(=O)C=Cc1ccccc1 (stereo not drawn),-4,.,1,.,.,.,.
C#CCNC(=O)C1=CC(c2ccc(C(F)(F)F)cc2)C(CCCO)C(OCC)O1 (stereo not drawn),-2,.,3,.,.,.,.
COc1ccc2ccccc2c1C1CC(=O)N2CN(C)CSC2=C1C#N (stereo not drawn),0,79*,9,0,-37,6,56*
O=C(CN1C(=O)/C(=C/c2ccco2)SC1=S)Nc1ccc(C(=O)O)c(O)c1,-1,36*,4,0,-7,-6,22
CC(=O)Nc1nc(-c2cccs2)cs1,9,3,8,0,-3,-11,.
Cc1nnc(N/N=C/c2cccc(C(F)(F)F)c2)n1N,.,105*,.,-2,-6,-1,-15
CC(C)CC(CO)Nc1nc(N(C)c2cccc(Cl)c2)c2ncn(C(C)C)c2n1 (stereo not drawn),9,.,1,.,.,.,.
O=C(O)c1cccc(NC2=C(n3nnc4ccccc43)C(=O)c3ccccc3C2=O)c1,2,79*,5,1,-36,-46,85*
CCOc1ccc(NS(=O)(=O)c2ccc(-c3cnc(C4CC4)o3)cc2)cc1,-6,30*,9,24,-9,4,-16
CC1CCN(C(=O)c2ccc(CNS(=O)(=O)c3ccc(C(C)(C)C)cc3)cc2)CC1,-11,33*,-1,7,-16,7,-2
O=C(Nc1ccccc1)C1=CC(c2ccc(C(F)(F)F)cc2)CC(OCc2ccc(CO)cc2)O1 (stereo not drawn),9,.,-2,.,.,.,.
